Screens from PubChem BioAssay.
Pf apPOL inh – Pf-apPOL inhibitors, biochemical, fluorescence; Plasmodium falciparum apicoplast DNA polymerase (apPOL); inhibition, % at 10 µM; Recombinant Pf-apPOL, molecular beacon fluorescence, 1.5 h; 0.25% of 210,000 active
mHTT CaM bind – mutant huntingtin-calmodulin interaction inhibitors – biochemical, AlphaScreen, primary screen; AlphaScreen His-mHTT/GST-CaM binding, luminescence; inhibition, % at 15 µM; 3.6% of 190,000 active; AID 1671202, 2021
Of the large screens only hits and unclear results are named; the others gave an inactive call; ! = a repeat was not active. Sampled rows, rich in hits. Any-hit rate of the full collection: about 3.6%. No stated cut-off is given here; in the data, active means inhibition above about 50%; inactive means the rest.

COc1ccc(Cl)cc1NC(=O)CN1CCc2ccccc2C1C(=O)N1CCCCC1 (configuration not stated)	mHTT CaM bind 64
CCOc1ccc2cccc(NC(=O)c3ccc(S(=O)(=O)N(C)C)cc3)c2n1	none
COc1ccc(C2C=C(c3cccc(Br)c3)Nc3ncnn32)cc1 (configuration not stated)	mHTT CaM bind 59.0
Cc1[nH]c(=O)c(C#N)c(C)c1CSc1ncccn1	none
O=c1c(C=NCCN2CCOCC2)c(C(F)(F)F)[nH]n1-c1nc2ccccc2s1	none
O=C1c2ccc(Oc3ccc4c(c3)C(=O)N(c3ncccn3)C4=O)cc2C(=O)N1c1ncccn1	none
Cc1ccc(C)c(C(C)Sc2ncccc2C(=O)O)c1 (configuration not stated)	none (no result: mHTT CaM bind)
COc1ccccc1NC(=O)C1=C(C)Nc2nc3ccccc3n2C1c1ccc(Cl)cc1 (configuration not stated)	mHTT CaM bind 51
CC(=O)N(C1=C(N2CCCC2)C(=O)c2ccccc2C1=O)c1ccccc1C	none
COc1cc(OC)c2c(-c3ccccc3)cc(=O)oc2c1C(CC(=O)N1CCCC1)c1ccc2c(c1)OCO2 (configuration not stated)	mHTT CaM bind 69
COc1ccc(OC)c(C2Sc3ccccc3NC3=C2C(=O)c2ccccc23)c1 (configuration not stated)	mHTT CaM bind 71
CC(C)CCNc1nc(N)c2ccccc2n1	none
Cc1ccccc1NS(=O)(=O)c1cccs1	none
Cn1cccc1/C=N/NC(=O)c1cccs1	none (no result: Pf apPOL inh)
O=C(c1cc2ccccc2[nH]1)N1CCN(Cc2csc(-c3ccccc3)n2)CC1	mHTT CaM bind 66.5
O=C(CN1C(=O)C(c2ccccc2)=NC12CCCC2)Nc1cccc(Cl)c1	mHTT CaM bind 74
CCCn1cnnc1C1CCN(Cc2cccc(OCC)c2)CC1	none
COc1ccc(/C=C2\Cc3ccccc3C2=O)c(OC)c1OC	none
CSCC(C)(O)CNC(=O)C1CC1 (configuration not stated)	none
O=C(NC1CCCCC1)c1ccn2c(-c3cc(F)cc(F)c3)nnc2c1	none
Cc1ccccc1Nc1nccc(C2CCCN(C(=O)c3ccco3)C2)n1 (configuration not stated)	none
O=C(Nc1ccccc1F)N1CC2CCCN2c2ccccc21 (configuration not stated)	none
O=C1CCC[C@H]2C[C@H](NCCc3ccncc3)CC[C@]23CCCN13	mHTT CaM bind 77
COCC(=O)Nc1cc(OC)c(NC(=O)c2ccccc2)cc1OC	none
O=C(Nc1ccc2c(N3CCOCC3)ncnc2c1)c1cccc(Cl)c1	mHTT CaM bind 88.3
Cn1c(=O)c2c(-c3ccccc3)n(-c3ccccc3O)cc2n(C)c1=O	none
COc1cccc(Nc2ccccc2C)c1	none
CC(=O)c1c(C2C(c3ccccc3)C(c3ccccc3)=NN2c2ccccc2)nn(-c2ccccc2)c1C (configuration not stated)	none (no result: mHTT CaM bind)
CCOc1ccccc1NC(=O)CCC(=O)Nc1ccc2nc(N3CCN(C)CC3)cc(C)c2c1	none
NS(=O)(=O)c1ccc(N2CCOCC2)c([N+](=O)[O-])c1	none (no result: mHTT CaM bind)
CCc1ccc(-c2noc(N)c2C#N)s1	none (no result: Pf apPOL inh)
Cn1ccc2c(N3CCCC3)cc3c(c21)C1CCC3C1 (configuration not stated)	none
CCCC(=O)Nc1nc2n(n1)C(c1ccccc1)C=C(c1ccccc1)N2 (configuration not stated)	none
Cc1ccc(NC(=O)Cn2nc(N3CCCC(C)C3)c3ccccc3c2=O)cc1C (configuration not stated)	none
O=C(Nc1cccnc1)c1ccc(Oc2ccccc2)cc1	none
CN(C)C=Cc1ccnc(-c2cc(C=CN(C)C)ccn2)c1	Pf apPOL inh 66 (no result: mHTT CaM bind)
O=C(Cc1ccc(F)cc1)Nc1ccccc1Cl	none
O=C(Nc1ccc(F)cc1)c1ccc(C(=O)Nc2ccc(F)cc2)cc1	none
Cc1ccc(NS(=O)(=O)c2ccc(Cl)cc2)cc1	none
COc1cccc(-c2nc(C3CCN(C(=O)c4nccc5ccccc45)CC3)no2)c1	mHTT CaM bind 98
Cc1cccc(NC(=O)C2CC(=O)N(CCc3c[nH]c4ccc(Cl)cc34)C2)c1 (configuration not stated)	mHTT CaM bind 82
O=C(Nc1ccc(C2(C(=O)N3CCN(c4ccccc4F)CC3)CCC2)cc1)C1CC1	none
O=C(Nc1ccc2c(c1)CCCN2C(=O)C1CC1)c1cc(Br)ccc1Cl	none
O=c1cc(-c2ccccc2Cl)oc2c(NS(=O)(=O)c3cc(Cl)cc(Cl)c3O)ccc(O)c12	mHTT CaM bind 96.6
CC(C)(Oc1ccc(Cl)cc1)C(=O)NCCSc1c[nH]c2ccccc12	mHTT CaM bind 99
COc1ccc(-n2c(NN)nc3sc4c(c3c2=O)CCCC4)cc1	mHTT CaM bind 61
COc1cc(OC)c(-c2c(C#N)c(N)n3c(nc4ccccc43)c2C#N)cc1OC	none
C=CCn1c(=O)c(C(=O)Nc2ncccc2C)c(O)c2ccccc21	mHTT CaM bind 98
CCOc1ccccc1/C=C1\N=C(c2ccc(OC)c([N+](=O)[O-])c2)OC1=O	none
CC(=O)NC(c1ccc(C)cc1)c1cc(Cl)c2cccnc2c1O (configuration not stated)	mHTT CaM bind 100.0!
O=S(=O)(c1cccc2nsnc12)N1CCCn2nc(-c3cccnc3)cc2C1	none
CCCSc1ccc(N)nc1	none
O=C(c1ccco1)N1CCN(C2=NN=C(c3cccs3)CS2)CC1	Pf apPOL inh 50, mHTT CaM bind 96
NCC(O)CNCCc1ccccc1 (configuration not stated)	none
CC(CCC(=O)O)C1CCC2C3CC(O)C4CC(O)CCC4(C)C3CCC12C (configuration not stated)	none
CN1CCN(C(=O)C2CCN(c3cnn(Cc4ccccc4)c(=O)c3)CC2)CC1	none
Cc1ccc(=O)n(Cc2ccc(Cl)c(Cl)c2)n1	none (no result: mHTT CaM bind)
CC(C)NC(=O)c1nnn(-c2ccc(Cl)cc2)c1-c1cccnc1	none
O=C(Nc1ccccc1-c1nc2ccccc2[nH]1)c1ccccc1F	none
COc1cc(N=c2oc3c(O)cc(C(C)(C)C)cc3cc2C(N)=O)cc(OC)c1	mHTT CaM bind 56
COc1ccc(Cl)cc1NC(=O)N1CCN(Cc2nc(-c3ccco3)cs2)CC1	mHTT CaM bind 64
COc1cc(/C=C(\C#N)c2nn(-c3ccccc3)c(N)c2C#N)cc(OC)c1OC	none
CCCCC(C(=O)O)N1C(=O)C(=Cc2ccco2)SC1=S (configuration not stated)	Pf apPOL inh 52.3
Cc1sc2ccn(CC(C)C)c(=O)c2c1C(=O)N1CCCCC1	none
Cc1nnc(N2C(=O)C(O)=C(C(=O)c3ccco3)C2c2ccccc2F)s1 (configuration not stated)	mHTT CaM bind 57
COc1ccc(/C=C2\C(=O)NN(c3ccc(Cl)c(Cl)c3)C2=O)cc1	none
O=C(Nc1ccc(S(=O)(=O)Nc2cccc(Cl)c2Cl)cc1)c1ccc([N+](=O)[O-])cc1	mHTT CaM bind 62
